From PubChem BioAssay (EPA / NIEHS)
The source made the active and inactive calls. The calls were made as follows: active = hit-call score of the fitted dose curve at least 0.9, where 1 is the maximum; inconclusive = response in the unintended direction; inactive = score below 0.9.

biological target: Peroxisome proliferator-activated receptor gamma (Homo sapiens) (UniProt P37231); assay: OT_PPARg_PPARgSRC1_1440: Odyssey Thera (OT) 24-hour Protein-Complementation Assay for Peroxisome Proliferator-activated Receptor Gamma/ SRC-1 Co-activator (AID 2283388);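 also: nuclear to cytoplasmic ratio of reconstituted Venus YFP fluorescence in fixed imaged cells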
Method: OT_PPARg_PPARgSRC1_1440 is a cell-based assay that uses HEK293T, a human kidney cell line, with measurements taken at 24 hours after chemical dosing in a 384-well plate.OT_PPARg_PPARgSRC1_1440 is one of one assay component(s) measured or calculated from the OT_PPARg_PPARgSRC1_1440 assay. It is designed to make measurements of protein fragment complementation, a form of binding reporter, as detected with fluorescence intensity signals by Protein-fragment Complementation technology.Data from the assay component OT_PPARg_PPARgSRC1_1440 was analyzed into 1 assay endpoint. This assay endpoint, OT_PPARg_PPARgSRC1_1440, was analyzed in the positive analysis fitting direction relative to DMSO as the negative control and baseline of activity. Using a type of binding reporter, measures of receptor for gain-of-signal activity can be used to understand the binding at the pathway-level as they relate to the gene PPARG. Furthermore, this assay endpoint can be referred to as a primary readout, because the performed assay has only produced 1 assay endpoint. To generalize the intended target to other relatable targets, this assay endpoint is annotated to the nuclear receptor intended target family, where the subfamily is non-steroidal.
The OT PPARg/SRC-1 assay assessed receptor-chemical interactions using a rapidly maturing, intensely fluorescent mutant of YFP known as Venus, rationally dissected into two separate fragments. The fragments were obtained as follows: first, fragments coding for YFP1 and YFP2 (corresponding to amino acid residues 1-158 and 159-239 of the full length YFP, respectively) were generated by oligonucleotide synthesis (Blue Heron Biotechnology), and then PCR mutagenesis was used to generate the mutant fragments IFP1 and IFP2. Fusion constructs were transfected into HEK293T cells with a (Gly4Ser)2 linker between the PPARg/SRC-1 and YFP fragment genes to facilitate complementation when interacting proteins bring fragments into close proximity. The construct is transiently transfected in HEK293T cells 48 hours prior to treatment with test compounds. Cells are seeded into optical quality 384-well poly-D-lysine coated plates in MEM alpha medium (Invitrogen) supplemented with 10 percent FBS (Gemini Bio-Products) 1 percent penicillin and 1 percent streptomycin, and grown in 37C incubator equilibrated to 5 percent CO2. Cells are allowed to adhere for 24 hours prior to treatment with compounds of interest or controls for 24 hours. Cells are fixed in 4 percent formaldehyde and stained with Draq5 (BioStatus) to identify cells and subcellular compartment boundaries prior to signal detection. 8 Images per well were acquired on an Evotec Opera at 2 wavelengths (488 and 635nm), and the ratio of fluorescence in the nucleus relative to fluorescence in the cytoplasm (N/C Ratio) in the 488nm channel was calculated for a minimum of 350 cells per image.

Sequence of Peroxisome proliferator-activated receptor gamma (Homo sapiens) (P37231 whole entry, looked up, the tested form may be a part): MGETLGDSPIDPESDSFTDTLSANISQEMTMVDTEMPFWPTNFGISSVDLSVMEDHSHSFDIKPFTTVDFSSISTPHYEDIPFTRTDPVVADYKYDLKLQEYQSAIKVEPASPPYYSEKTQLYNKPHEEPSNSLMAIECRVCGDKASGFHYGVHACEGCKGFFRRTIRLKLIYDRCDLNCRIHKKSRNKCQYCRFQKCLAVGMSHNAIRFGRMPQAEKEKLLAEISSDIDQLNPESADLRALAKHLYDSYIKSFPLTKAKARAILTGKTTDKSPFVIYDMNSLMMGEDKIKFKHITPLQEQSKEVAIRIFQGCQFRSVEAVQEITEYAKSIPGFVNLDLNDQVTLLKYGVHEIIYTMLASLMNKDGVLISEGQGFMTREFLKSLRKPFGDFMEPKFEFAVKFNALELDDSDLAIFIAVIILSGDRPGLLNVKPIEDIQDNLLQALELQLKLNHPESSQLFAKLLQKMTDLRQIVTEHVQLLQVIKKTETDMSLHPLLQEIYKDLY

outcome, inactive:
CC(C)CCOC(=O)c1ccccc1, Nc1ccc(N)c2c1C(=O)c1ccccc1C2=O, Nc1ccc2cc(S(=O)(=O)O)cc(O)c2c1N=Nc1ccccc1C(F)(F)F, CCCCCCCCCC(=O)OC, CCCCCC(C=O)=Cc1ccccc1, CCCCCC(=O)CC, O=P(O)(O)O, Clc1ccc(C(c2ccccc2Cl)C(Cl)Cl)cc1 (stereo not given), CCCCCCCC(=O)OCC(O)CO (stereo not given), CCOC(=O)C1OC1c1ccccc1 (stereo not given), CCCCCCCCCCCCN1CCCCCC1=O, CCC(=O)O[C@@H]1C[C@H]2CC[C@]1(C)C2(C)C, C#CC(C)(O)CC(C)C (stereo not given), C1=CC2C3C=CC(C3)C2C1 (stereo not given), C=C[Si]1(C)O[Si](C)(C=C)O[Si](C)(C=C)O[Si](C)(C=C)O1 (stereo not given), O=C(O)CCCCCCCCC(=O)O, CN(C)c1cccc(O)c1, O=C(Nc1ccc2c(O)c(N=Nc3ccc(N=Nc4ccc(S(=O)(=O)O)cc4)cc3)c(S(=O)(=O)O)cc2c1)c1ccccc1, C=C(C)C(=O)OCCOC1CC2CC1C1C=CCC21 (stereo not given), CC(C)NCC(O)COc1ccc(CC(N)=O)cc1 (stereo not given), CC(=O)O[C@@H]1CC2CCC1(C)C2(C)C (stereo not given in full), CC(C=O)Cc1ccc(C(C)(C)C)cc1 (stereo not given), CCC1(C)NC(=O)NC1=O (stereo not given), O=C(O)c1ccc(O)cc1, CC1CCC(C(C)C)C(O)C1 (stereo not given), CC1(C)C(=O)N(Cl)C(=O)N1Br, O=C(CC(=O)c1ccccc1)c1ccccc1, CCOc1ccc(N=Nc2ccc(C=Cc3ccc(N=Nc4ccc(OCC)cc4)cc3S(=O)(=O)O)c(S(=O)(=O)O)c2)cc1, O=[N+]([O-])c1ccc(O)cc1C(F)(F)F, CC(C)CCCCCCc1ccc(OCCOCCO)cc1, BrCc1cccc(Oc2ccccc2)c1, O=Cc1ccccc1S(=O)(=O)O, C=C1CC[C@H](O)C/C1=C/C=C1\CCC[C@]2(C)[C@@H]([C@H](C)/C=C/[C@H](C)C(C)C)CC[C@@H]12, CCCCCC(C)=O, OCc1cccc(Oc2ccccc2)c1, CCCCC1CCC(O)CC1 (stereo not given), OCC#CCO, O=c1c(O)c(-c2ccc(O)cc2)oc2cc(O)cc(O)c12, OC[C@H]1O[C@@H]2O[C@H]3[C@H](O)[C@@H](O)[C@@H](O[C@H]4[C@H](O)[C@@H](O)[C@@H](O[C@H]5[C@H](O)[C@@H](O)[C@@H](O[C@H]6[C@H](O)[C@@H](O)[C@@H](O[C@H]7[C@H](O)[C@@H](O)[C@@H](O[C@H]8[C@H](O)[C@@H](O)[C@@H](O[C@H]9[C@H](O)[C@@H](O)[C@@H](O[C@H]1[C@H](O)[C@H]2O)O[C@@H]9CO)O[C@@H]8CO)O[C@@H]7CO)O[C@@H]6CO)O[C@@H]5CO)O[C@@H]4CO)O[C@@H]3CO, C=CC(C)(O)CCC=C(C)C (stereo not given)
